HCMV inh: human cytomegalovirus inhibition; activity change, negative = inhibition, % at 57.5 µM; HFF cells, HCMV-luciferase reporter, 72 h; stronger effect = lower value; 410,000 tested, 4.5% active; in the data active = activity change below about -60%; inconclusive = no clear call, values can overlap the other calls; inactive = above about -39%
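Inhibition of viral replication was scored as loss of reporter luminescence in HFFs infected with HCMV-luciferase (MOI 1 PFU/cell) for 72 h; compounds tested at 2 doses, normalized to buffer and Salinomycin controls.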
FMDV inh: antivirals against foot and mouth disease virus. 410,000 tested, 1.2% active. Potency, µM (doses to about 57.9 µM), without a hit: at the highest dose activity change, negative = inhibition, usual class: inhibitors. FMDV antiviral cell-based qHTS; calls by dose curve; tested in HEK293T cells; note: read-out not given here; potency is the fitted concentration of half-maximal effect; nearly all actives have a fitted effect of over 45% in size
Marburg entry inh: inhibitors of Marburg virus binding or cell entry; Marburg virus pseudotyped entry inhibition, cell reporter; Potency, µM (doses to about 37.8 µM), for inactives: top-dose activity change, negative = inhibition, hits mostly inhibitors; 300,000 tested, 1.8% active; calls by dose curve; tested in HEK293 cells; note: potency is the fitted concentration of half-maximal effect
HCV inh: inhibitors of hepatitis C virus infection. Huh7.5.1 HCVcc-Cre infection, luciferase reporter, 44 h. Potency, µM (doses to about 41.8 µM), without a hit: top-dose activity change, negative = inhibition, hits mostly inhibitors. 340,000 tested, 3.4% active; active = well fitted inhibition curve with a large enough effect; inconclusive = small, poorly fitted or top-dose-only effect, or another doubt; inactive = no such curve, though single readings can be large or run the other way; note: potency is the fitted concentration of half-maximal effect
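Luciferase read-out (15 sec integration) after a 15 min room-temperature substrate step quantifies HCVcc-Cre infection. Cells, 1,000 per well, had compound added 4 h post-plating, then virus at ~0.5 moi, and were cultured 44 h.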
Lassa entry inh: blocks Lassa virus binding to or entry into cells | Lassa virus pseudotype entry inhibition, cell reporter | Potency, µM (titrated, usually from 37.9 µM), inactives show top-dose activity change, negative = inhibition, actives largely listed as inhibitors | 300,000 tested, 1.2% active | AID 540256; calls by dose curve; tested in HEK293 cells; note: potency is the fitted concentration of half-maximal effect; nearly all actives have a fitted effect of over 50% in size
* marks the source's active call; other numbers are inactive results; ? = inconclusive; . = no result given; ! = a repeat was not active; [ ] = another dose, or the depositor's remark. Rows were chosen to be rich in hits. Some 7.9% of all compounds tested hit in one or more screens of this group. % is set by controls: 0 for no effect and ±100 for the full control effect.

SMILES | HCMV inh | FMDV inh | Marburg entry inh | HCV inh | Lassa entry inh
CN1CCC(=C2c3ccccc3C(O)c3ccccc32)CC1 (stereo not drawn) | -13 | 7% | . | -6% | .
Cc1c(C(=O)Nc2cccc(Cl)c2)oc2ccc(S(=O)(=O)N(C)C3CCCCC3)cc12 | ? | -17% | . | . | 19%[46.1 µM]
Cn1c(=O)c2cc(NC(=S)NCc3ccccc3F)ccc2n1Cc1cccc(C(F)(F)F)c1 | -69* | -10% | . | . | .
CC(=O)c1c(C)[nH]c(C(=O)OCC(=O)Nc2ccc(Cl)c(S(=O)(=O)N(C)C)c2)c1C | 0 | 28µM* | . | 4µM* | .
COc1ccc(-c2cccc([C@H]3[C@@H]4C=CC[C@@H](C)[C@@H]4C(=O)N3Cc3ccccc3)c2)cc1 | -22 | ? | . | ? | .
NC(=S)N/N=C/c1cccc(/C=N/NC(N)=S)c1 | 0 | 12% | 2% | -14% | 21%
COc1cccc(/C=C2\CCC(C3CCCC3)C2=O)c1 (stereo not drawn) | -22 | 29% | 39% | ? | 10%
CCc1cccc(NC(=O)CSc2nnc(-c3cc4occc4n3C)n2-c2ccccc2C)c1 | 0 | 4% | . | . | -26%[46.1 µM]
COc1ccc(-c2nnc(Nc3nc4c(OC)cccc4s3)o2)c(OC)c1 | . | . | ? | 6.3µM* | ?
N#Cc1c(C(F)(F)F)cc(-c2cccs2)nc1SCC(=O)Nc1cccc(C(F)(F)F)c1 | -34 | -8% | ? | . | -2%[46.1 µM]
Cc1ccc(CN2CCc3nnc(C(NS(C)(=O)=O)C(C)C)n3CC2)cc1C (stereo not drawn) | . | -18% | . | . | .
CC1=CC(C)(C)N2C(=O)C(=O)c3cc(OC(=O)c4ccco4)cc1c32 | -88* | 6% | -27%[46.1 µM] | 18% | ?
CCOC(=O)c1c(-c2ccco2)csc1NC(=O)CSc1nnc(N)s1 | -11 | -11% | -15% | 11µM* | 18%
CCN(c1ccccc1)S(=O)(=O)c1ccc(OC)c(NC(=O)C2=NN(c3ccccc3)C(=O)CC2)c1 | -17 | -4% | ? | ? | 0.32µM*
CCOC(=O)C1CCN(C(=O)c2ccc3c(c2)sc2nc(-c4ccc(OC)cc4)cn23)CC1 | . | -29% | . | . | 13%[46.1 µM]
CC(C)(C)c1ccc(NC(=O)Nc2ccc(F)cc2)cc1 | 52 | -37% | ? | 10µM* | ?
CCOc1ccc(CCNC(=O)CCCc2nnc3n(CC)c(=O)c4sccc4n23)cc1OCC | -7 | -9% | -23%[46.1 µM] | . | 2%[46.1 µM]
CC1(C(=O)Nc2ccc(Cl)c(C(F)(F)F)c2)Cc2c(-c3cccc(C(N)=O)c3)ccnc2O1 (stereo not drawn) | -31 | ? | . | . | .
Cc1cccc2cc(CN(CC3CCCO3)C(=O)c3ccccc3F)c(N(C)C)nc12 (stereo not drawn) | . | 3% | . | . | .
CCc1nc2c(OCCC3CCCCC3)cccn2c1N(C)C(=O)CC(C)C | 47 | ? | . | . | .
CCOC(=O)c1c(NC(C)=O)sc2c1CCC(C=NCCCN(CC)CC)=C2Sc1ccccc1 | . | ? | ? | 7.9µM* | ?
COc1ccc(/C=N/Nc2nc(N3CCCCC3)nc(N3CCCCC3)n2)cc1[N+](=O)[O-] | -74* | -25% | ? | 3.5µM* | ?
COc1ccc(OCCOC(=O)c2cc(S(=O)(=O)N3CCOCC3)c(Cl)cc2Cl)cc1 | -12 | 40µM* | -22% | ? | 7%
Cc1nn(Cc2ccccc2)c(C)c1C(=O)OCC(=O)c1cc(C)n(CC(F)(F)F)c1C | -11 | 0% | ? | 8.9µM* | 1.8µM*
CC(C)C[C@@H](C=O)NC(=O)[C@H](CC(C)C)NC(=O)[C@H](CC(C)C)NC(=O)OCc1ccccc1 | . | -17% | . | . | .
SMILES | HCMV inh | FMDV inh | Marburg entry inh | HCV inh | Lassa entry inh
CC1CCCN(c2nc3c(-c4ccc(Cl)cc4)nnn3c3ccccc23)C1 (stereo not drawn) | 13 | 3% | -4%[46.1 µM] | . | ?
Cc1ccc(OCCn2c(-c3ccc(Br)cc3)nc3ccccc3c2=O)cc1C | 20 | 17% | 4%[46.1 µM] | . | 6%[46.1 µM]
COc1cccc(NC(=O)C2CCCN(c3ncnc4onc(C)c34)C2)c1 (stereo not drawn) | -31 | ? | . | . | ?
CN(C)S(=O)(=O)c1cccc(COC(=O)c2cc([N+](=O)[O-])ccc2N2CCOCC2)c1 | -20 | ? | 11%[46.1 µM] | 13µM* | ?
O=C(Nc1nc(-c2ccccc2)cs1)c1ccco1 | 116 | -1% | -1%[46.1 µM] | -21% | -1%[46.1 µM]
O=C1C(Nc2ccc(O)cc2)=C/C(=N/S(=O)(=O)c2cccs2)c2ccccc21 | -99* | 13µM* | 2.5µM* | 3.5µM* | 3.5µM*
Cc1cc(C)cc(NC(=O)C(C)N2Cc3ccccc3C2=O)c1 (stereo not drawn) | -7 | -23% | . | . | 5%[46.1 µM]
Cc1ccc(-n2nc(C)c3c(C)cc(=O)n(CC(=O)NC(C)C)c32)cc1 | 20 | -10% | . | . | 7%[46.1 µM]
Cc1ccccc1-c1nnc(CN2CCN(c3cccc(C)c3C)CC2)o1 | -5 | 2% | 7%[46.1 µM] | . | 22%[46.1 µM]
COc1ccc(N(C(=O)COc2ccc(Br)cc2)S(=O)(=O)c2ccc(C)cc2)cc1 | -1 | 14% | . | . | -10%[46.1 µM]
COc1cccc2c1C(=N)c1c(O)c3c(c(O)c1C2=O)CC(O)(C(C)=O)CC3OC1CC(N)C(O)C(C)O1 (stereo not drawn) | . | ? | 0.35µM* | ? | 0.63µM*
Cc1cccc(CSCCNC(=O)CN(c2ccccc2)S(=O)(=O)N(C)C)c1 | 6 | -21% | 16%[46.1 µM] | . | 7%[46.1 µM]
O=C(NCc1cccc(Cl)c1)C1Cc2c(-c3cccc(F)c3)ccnc2O1 (stereo not drawn) | -24 | -9% | . | . | .
CC(C)(C)C(=O)Nc1ccccc1C(=O)OCc1cc(=O)n2ccsc2n1 | 28 | -18% | . | . | -3%[46.1 µM]
Cc1cc(C)cc(NC(=O)CSCc2cc(=O)c3cc(Cl)ccc3[nH]2)c1 | 3 | 3% | . | . | -28%[46.1 µM]
COc1ccc(-c2noc(CCC(=O)NCCCN3CCN(c4ccc(F)cc4)CC3)n2)cc1 | -64* | ? | . | 22µM* | .
OC1C=C2CCN3Cc4cc5c(cc4C(C1O)C23)OCO5 (stereo not drawn) | . | -11% | . | . | .
CC(C)CN(C(=O)COC(=O)C12CC3CC(CC(C3)C1)C2)c1c(N)n(Cc2ccccc2)c(=O)[nH]c1=O | -84* | -18% | -1%[46.1 µM] | 16µM* | 4%
CCC(=O)N1N=C(c2ccc(NS(=O)(=O)c3ccc(C)cc3)cc2)CC1c1ccco1 (stereo not drawn) | 81 | 26% | . | 11µM* | .
CCc1nn(CC(=O)NCCc2ccc(OC)cc2OC)c(=O)c2cc3occc3n12 | -62*! | 2% | -21%[46.1 µM] | ? | -13%[46.1 µM]
Cc1ccc(O)c(NC(=O)c2cccc(S(=O)(=O)N3CCCCC3)c2)c1 | -25 | -8% | -16%[46.1 µM] | 11µM* | -14%
CC(=O)c1cccc(NS(=O)(=O)c2ccc(-c3cnc(C4CC4)o3)cc2)c1 | -85* | -15% | . | ? | .
O=C(Nc1nc(-c2ccc3ccccc3c2)cs1)c1ccc(N2C(=O)CCC2=O)cc1 | -71* | ? | 0% | -25% | 5%
COc1ccc(-n2nc(C(=O)N3CCN(c4cccc(C)c4C)CC3)c3c4ccccc4n(C)c3c2=O)cc1 | 18 | -17% | -2%[46.1 µM] | . | 13%[46.1 µM]
CC(=O)NNC(=O)CCn1c2c(c3ccccc31)CCCC2 | 2 | -21% | -13%[46.1 µM] | -25% | -16%
CC(C)(C)OC(=O)N1CCC(C(=O)Nc2cccc(C(=O)NCCCCc3ccccc3)c2)CC1 | -3 | 18µM* | . | ? | .
CCC(=O)N1CCc2cc(S(=O)(=O)NC(C(=O)NCCc3ccccc3)C(C)C)ccc21 (stereo not drawn) | 15 | -20% | -6%[46.1 µM] | . | 0%[46.1 µM]

Bioassay records deposited in PubChem BioAssay by National Center for Advancing Translational Sciences (NCATS).
